This is part of a sample that, as a whole, favours compounds with a hit. Of some 83,000 tested, about 20% had one in any assay.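 Note: values are percent growth. 100 is the growth of untreated cells, values between 100 and 0 indicate rising inhibition; between -100 and 0 indicates cell death.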 A number with no mark means an inactive call. Activity calls are given as the source filed them. Rule for the calls: active = growth percent below 10; inactive = the rest.
test system: NCI-H23 lung; test: NCI-60 one-dose screen, 48 h (100 = growth as untreated, 0 = no growth, -100 = all killed); settings: 10 µM unless noted

SMILES | growth
CCN(CC)S(=O)(=O)c1ccc2[nH]c(=O)cc(C(=O)Nc3ccc(OC)cc3OC)c2c1 | 97.8%
COc1ccc(/C=C/C(=O)OCC(=O)NNC(=O)c2ccccc2)cc1OC | 106%
COc1ncc(-c2ccc3ncnc(Nc4cccc(Cl)c4)c3c2)cc1N(S(C)(=O)=O)S(C)(=O)=O | 71.5%
Cc1c(C(=O)NCc2ccccc2)[n+](=O)c2cc(F)ccc2n1[O-] | 90.1%
COc1cc(Br)c(OC)cc1Br | 78%
CN1CCN(CCCOc2ccc3nc(Nc4ccc(C(F)(F)F)c(Cl)c4)ccc3c2)CC1 | 38.1%
CC(=O)c1cc(C(=O)c2ccc3c(c2)Sc2ccccc2N3)c2cc(C)ccn12 | 16.5%
Cc1cc(C(=O)O)c(N)c(C)n1 | 100%
c1ccc2c(c1)Oc1ccccc1C2C1c2ccccc2Oc2ccccc21 | 90.6%
CC/C=C\C[C@H](O)C/C=C1/C(=O)C(Cl)=C[C@@H]1C/C=C\CCCC(=O)O | 70.2%
O=C(Nc1ccc(I)cc1)c1cc([N+](=O)[O-])ccc1O | 8.5% (active)
O=C(CSc1nc(-c2ccc(Cl)cc2)cn1-c1ccc(Cl)cc1)c1ccc(Br)cc1 | 77.1%
N#CC1=C(N)n2nc(-c3ccncc3)nc2NC1c1cccc2ccccc12 (stereo unspecified) | 90.4%
Cc1ccc2nc(-c3c(CCCO)noc3N)[nH]c(=O)c2c1 | 130%
COc1ccc(/C(=N\O)c2cc(OC)c(OC)c(OC)c2)c(OC)c1N | 34.7%
CCOc1ccc(/C=C/C=N/NC(N)=S)cc1 | 78.7%
C=C1C(=O)O[C@H]2[C@H]1CC/C(COC(=O)NCCc1cccc(OC)c1)=C\CC[C@@]1(C)O[C@@H]21 | 75.1%
Cc1c(C2=NNC(c3ccc4c(c3)OCO4)C2)[n+]([O-])c2ccccc2[n+]1[O-] (stereo unspecified) | 93.8%
O=S(=O)(NCCCNc1cc(-c2cn(-c3ccccc3)nc2-c2cccc(O)c2)ccn1)c1ccc(Br)cc1 | 25.2%

SMILES | growth
COc1cccc2nc(Nc3ccc(NC(=O)c4ccc5ncccc5c4)cc3)ccc12 | 92.8%
COc1ncc(-c2ccc3ncnc(Nc4cccc(Cl)c4)c3c2)cc1NS(=O)(=O)CCN1CCOCC1 | 21.4%
O=C(OCCCCOC(=O)n1cnc2ccccc21)n1cnc2ccccc21 | 99.7%
Cc1cc(C)c2c(=O)[nH]c(SCC(=O)Nc3cccc(S(=O)(=O)N(C)C)c3)nc2n1 | 104%
Cc1ccc(S(=O)(=O)OCC(=O)Nc2ccc(C(=O)O)c(O)c2)cc1 | 131%
CN(C)c1nc(N)c(N=O)c(N)n1 | 107%
Cc1nc2scc(-c3ccccc3)n2c(=O)c1CCO | 99.6%
Cc1ccc2c(c1)C(C)Cc1c(ncnc1-n1cnc3ccccc31)N2C (stereo unspecified) | 28.9%
O=S(=O)(NCCNc1cc(-c2cn(-c3ccccc3)nc2-c2ccccc2)ccn1)c1cccc2ccccc12 | 49.8%
CCCCCCOc1ccc(C2(Cl)c3ccccc3N(C)c3ccccc32)cc1 | 24.5%
CN(C)C1CCC(NC2=CC(=O)C=CC2=O)CC1 (stereo unspecified) | 110%
CC(=O)N1Cc2ccccc2C(C)Cc2cc(Cl)ccc21 (stereo unspecified) | 106%
NC(N)=NC(N)=Nc1ccccc1-c1ccccc1 | 100%
Cc1oc2ncnc(Nc3ccccc3)c2c1C(=O)NCCO | 92%
Cc1cc(NC(=O)COC(=O)c2sc3cc(F)ccc3c2Cl)no1 | 108%
CC1(C)OC2COC3(C(=O)O)OC(C)(C)OC3C2O1 (stereo unspecified) | 97.8%
C/C(=C\c1csc(C)n1)[C@@H]1C[C@@H]2O[C@]2(C)CCC[C@H](C)[C@H](O)[C@@H](C)C(=O)C(C)(C)[C@@H](O)CC(=O)N1 | -70% (active)
COc1cc2c(cc1OCCCCn1c(-c3cc(=O)c4ccccc4o3)nc3ccccc31)N=C[C@@H]1CCCN1C2=O | 101%
COc1cc(-c2csc(NC(=O)c3cc(C(F)(F)F)cc(C(F)(F)F)c3)n2)cc(OC)c1OC | -10.2% (active)

test system: NCI-H226 lung; test: as above; settings: 10 µM unless noted

SMILES | growth
CCN(CC)S(=O)(=O)c1ccc2[nH]c(=O)cc(C(=O)Nc3ccc(OC)cc3OC)c2c1 | 100%
COc1ccc(/C=C/C(=O)OCC(=O)NNC(=O)c2ccccc2)cc1OC | 103%
COc1ncc(-c2ccc3ncnc(Nc4cccc(Cl)c4)c3c2)cc1N(S(C)(=O)=O)S(C)(=O)=O | 64.5%
Cc1c(C(=O)NCc2ccccc2)[n+](=O)c2cc(F)ccc2n1[O-] | 103%
COc1cc(Br)c(OC)cc1Br | 98.3%
CN1CCN(CCCOc2ccc3nc(Nc4ccc(C(F)(F)F)c(Cl)c4)ccc3c2)CC1 | 54.1%
CC(=O)c1cc(C(=O)c2ccc3c(c2)Sc2ccccc2N3)c2cc(C)ccn12 | 56.6%
Cc1cc(C(=O)O)c(N)c(C)n1 | 118%
c1ccc2c(c1)Oc1ccccc1C2C1c2ccccc2Oc2ccccc21 | 103%
CC/C=C\C[C@H](O)C/C=C1/C(=O)C(Cl)=C[C@@H]1C/C=C\CCCC(=O)O | 89.6%
O=C(Nc1ccc(I)cc1)c1cc([N+](=O)[O-])ccc1O | 45.9%
O=C(CSc1nc(-c2ccc(Cl)cc2)cn1-c1ccc(Cl)cc1)c1ccc(Br)cc1 | 68.4%
N#CC1=C(N)n2nc(-c3ccncc3)nc2NC1c1cccc2ccccc12 (stereo unspecified) | 78.3%
Cc1ccc2nc(-c3c(CCCO)noc3N)[nH]c(=O)c2c1 | 99.9%
COc1ccc(/C(=N\O)c2cc(OC)c(OC)c(OC)c2)c(OC)c1N | 78.2%
CCOc1ccc(/C=C/C=N/NC(N)=S)cc1 | 119%
C=C1C(=O)O[C@H]2[C@H]1CC/C(COC(=O)NCCc1cccc(OC)c1)=C\CC[C@@]1(C)O[C@@H]21 | 41.3%
Cc1c(C2=NNC(c3ccc4c(c3)OCO4)C2)[n+]([O-])c2ccccc2[n+]1[O-] (stereo unspecified) | 102%
O=S(=O)(NCCCNc1cc(-c2cn(-c3ccccc3)nc2-c2cccc(O)c2)ccn1)c1ccc(Br)cc1 | 22.2%

SMILES | growth
COc1cccc2nc(Nc3ccc(NC(=O)c4ccc5ncccc5c4)cc3)ccc12 | 97.5%
COc1ncc(-c2ccc3ncnc(Nc4cccc(Cl)c4)c3c2)cc1NS(=O)(=O)CCN1CCOCC1 | 22.3%
O=C(OCCCCOC(=O)n1cnc2ccccc21)n1cnc2ccccc21 | 97.4%
Cc1cc(C)c2c(=O)[nH]c(SCC(=O)Nc3cccc(S(=O)(=O)N(C)C)c3)nc2n1 | 91.9%
Cc1ccc(S(=O)(=O)OCC(=O)Nc2ccc(C(=O)O)c(O)c2)cc1 | 126%
CN(C)c1nc(N)c(N=O)c(N)n1 | 112%
Cc1nc2scc(-c3ccccc3)n2c(=O)c1CCO | 99.9%
Cc1ccc2c(c1)C(C)Cc1c(ncnc1-n1cnc3ccccc31)N2C (stereo unspecified) | 72.4%
O=S(=O)(NCCNc1cc(-c2cn(-c3ccccc3)nc2-c2ccccc2)ccn1)c1cccc2ccccc12 | 48%
CCCCCCOc1ccc(C2(Cl)c3ccccc3N(C)c3ccccc32)cc1 | 29.5%
CN(C)C1CCC(NC2=CC(=O)C=CC2=O)CC1 (stereo unspecified) | 116%
CC(=O)N1Cc2ccccc2C(C)Cc2cc(Cl)ccc21 (stereo unspecified) | 117%
NC(N)=NC(N)=Nc1ccccc1-c1ccccc1 | 111%
Cc1oc2ncnc(Nc3ccccc3)c2c1C(=O)NCCO | 106%
Cc1cc(NC(=O)COC(=O)c2sc3cc(F)ccc3c2Cl)no1 | 101%
CC1(C)OC2COC3(C(=O)O)OC(C)(C)OC3C2O1 (stereo unspecified) | 99.9%
C/C(=C\c1csc(C)n1)[C@@H]1C[C@@H]2O[C@]2(C)CCC[C@H](C)[C@H](O)[C@@H](C)C(=O)C(C)(C)[C@@H](O)CC(=O)N1 | -60.3% (active)
COc1cc2c(cc1OCCCCn1c(-c3cc(=O)c4ccccc4o3)nc3ccccc31)N=C[C@@H]1CCCN1C2=O | 101%
COc1cc(-c2csc(NC(=O)c3cc(C(F)(F)F)cc(C(F)(F)F)c3)n2)cc(OC)c1OC | 23.6%

From PubChem BioAssay (NCI)
